Inconclusive results are not listed. Calls of active or inactive are those of the source. The calls were made as follows, unless noted: active = hit-call score of the fitted dose curve at least 0.9, where 1 is the maximum; inactive = score below 0.9.
Assays:
[1] = tested on: DIO2 (gene 1734); experiment: CCTE_GLTED_hDIO2: CCTE's human Deiodinase 2 (DIO2) Inhibition Assay, Great Lakes Toxicology and Ecology Division (GLTED) Lab (AID 2284050; active = hit-call score of the fitted dose curve at least 0.9, where 1 is the maximum)
Outline: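 Inhibition is judged by reduced iodide release: uninhibited human DIO2 frees iodide from substrate over 3 h, measured afterward by Sandell-Kolthoff colorimetry. Iodinated chemicals or nitrite, iron and thiocyanate may interfere.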

[2] = tested on: DIO3 (gene 1735); experiment: CCTE_GLTED_hDIO3: CCTE's human Deiodinase 3 (DIO3) Inhibition Assay, Great Lakes Toxicology and Ecology Division (GLTED) Lab (AID 2284055; active = hit-call score of the fitted dose curve at least 0.9, where 1 is the maximum;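 as to AC50: potency is for inhibition seen as loss of released iodide signal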)
Outline: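 Human type 3 deiodinase, expressed via adenovirus system, was exposed to test chemicals for 3 hours in a cell-free format. Released iodide was then determined spectrophotometrically by Sandell-Kolthoff; plates ran in triplicate.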

[3] = CCTE_Shafer_MEA_dev_inter_network_spike_interval_mean: CCTE's Neural Network Formation Assay for Mean Inter-network Spike Interval, Shafer Lab (AID 2284047)
Outline: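 Rat cortical cultures, 1.5 x 10^5 cells/well on 48-well MEA plates; continuous exposure days 0–12, medium and compound refreshed DIV 5, 9. Mean time between consecutive network-spike peaks; AUC across DIV 5/7/9/12; DMSO baseline, negative fitting direction.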

[4] = CCTE_Shafer_MEA_dev_network_spike_number: CCTE's Neural Network Formation Assay for Number of Network Spikes, Shafer Lab (AID 2284048);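 also: synchronized bursts across electrodes counted on days 5 7 9 12 and integrated as AUC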;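 as to AC50: fit as a loss of signal meaning fewer network spikes than DMSO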
Outline: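 Number of network spikes (coordinated firing across electrodes) recorded on days 5, 7, 9 and 12 and summarised as area under the curve. Rat cortical cultures on MEA, continuous compound exposure with full medium/treatment exchange at DIV 5 and 9.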

[5] = CCTE_Shafer_MEA_dev_network_spike_peak: CCTE's Neural Network Formation Assay for Mean Number of Electrodes in Network Spike, Shafer Lab (AID 2284049);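 as to AC50: fitted for loss of signal meaning fewer electrodes in network spikes than DMSO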
Outline: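 Rat cortical primary culture, 1.5 x 10^5 cells/well, 48-well MEA (16 electrodes/well). Dosing day 0 through DIV 12, full media/compound exchange DIV 5, 9. AxIS adaptive spike detection; AUC over days 5/7/9/12; loss-of-signal vs DMSO.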

[6] = CCTE_Shafer_MEA_dev_spike_duration_mean: CCTE's Neural Network Formation Assay for Mean Spike Duration, Shafer Lab (AID 2284051);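 also: mean network spike duration pooled as area under curve over DIV 5 to 12 recordings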;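 as to AC50: potency for a decrease in mean network spike duration versus DMSO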
Outline: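 Readout is the average length of network spikes, clustered firing across electrodes, summed over DIV 5, 7, 9 and 12 as area under the curve. Neurons from rat cortex developed networks on MEA plates under continuous 12-day exposure.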

[7] = CCTE_Shafer_MEA_dev_network_spike_duration_std: CCTE's Neural Network Formation Assay for Standard Deviation of Network Spike Duration, Shafer Lab (AID 2284052);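 also: hits are decreases in network spike duration SD versus DMSO vehicle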
Protocol: CCTE_Shafer_MEA_dev assay is conducted using Axion Biosystems 48 well microelectrode array (MEA) plates and Maestro recording system. Each well of the MEA plate contains a grid of 16 microelectrodes embedded in the culture surface. Electrically active cells, such as neurons, can be cultured over the electrodes, and electrical activity in these cells can be recorded extracellularly. The spontaneous firing of neurons is captured from each electrode on a microsecond timescale providing both temporally and spatially precise data. […] The CCTE_Shafer_MEA_dev assay uses primary cultures of rat cortical neurons. Recordings are made on days post-plating 5, 7, 9 and 12. As these cultures mature over time, neural networks develop functional activity and form cohesive networks in which electrical activity can be highly coordinated. CCTE_Shafer_MEA_dev_network_spike_duration_std is 1 of 19 assay components of the CCTE_Shafer_MEA_dev assay. It measures the standard deviation of the duration of network spikes (temporally-clustered groups of action potential firing across multiple electrodes) during a recording in a microelectrode array (MEA) using Axion Biosystems Maestro 768 channel amplifier with the AxIS adaptive spike detector. To collapse across multiple recordings made on days post-plating 5, 7, 9 and 12, the trapezoidal area-under-the-curve of the component is calculated.Data from the assay component CCTE_Shafer_MEA_dev_network_spike_duration_std was analyzed into 1 assay endpoint. This assay endpoint, CCTE_Shafer_MEA_dev_network_spike_duration_std, was analyzed in the negative analysis fitting direction relative to DMSO as the negative control and baseline of activity. Using a type of functional reporter, gain or loss-of-signal activity can be used to understand electrical activity.
(§1) On the day prior to culture, each well was coated thoroughly with 150 uL of 0.05% polyethyleneimine (PEI, Sigma Cat P3143) in 50 mM HEPES (Sigma Cat H7523) at a pH of 8. The plate was incubated at 37C for one hour. PEI was rinsed out with 500 uL of sterile water three times. Plates were stored at 4C until the day of culture. This culture was plated at a seeding density of 1.5 x 10^5 cells/well on a 48-well MEA plate, prepared as described above. Cells were administered via a 25 uL media/laminin ([…]; Sigma Cat L2020-1MG) drop directly onto the microelectrode array, as adding the cells with the laminin results in better attachment than pre-coating with laminin. After 2 hours, an additional 475 uL of cortical media was added and the cells returned to the incubator. Exposure starts at day 0 of plating and is continued over twelve days of network development until the experiment is terminated. Cells are fed with fresh medium on DIV 5 and 9, following the recordings on those days. The entire volume of media in the well is exchanged and any vehicle or compound treatment is renewed. Complete details are found in OP-NHEERL/ISTD/SBB/TJS/2015-03-r0 (available on request, email shafer.tim@epa.gov). Measurement of the electrical activity is non-invasive, and recordings can be made from the same plate over multiple different days of the culture. In cortical neurons, this allows for the measurement of extracellular action potentials over the period during which networks form in the MEA plate.

[8] = CCTE_Shafer_MEA_dev_per_network_spike_spike_number_mean: CCTE's Neural Network Formation Assay for Mean Number of Spikes in a Network Spike, Shafer Lab (AID 2284053);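 as to AC50: fitted as decrease in spikes per network spike relative to DMSO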
Protocol: CCTE_Shafer_MEA_dev assay is conducted using Axion Biosystems 48 well microelectrode array (MEA) plates and Maestro recording system. Each well of the MEA plate contains a grid of 16 microelectrodes embedded in the culture surface. Electrically active cells, such as neurons, can be cultured over the electrodes, and electrical activity in these cells can be recorded extracellularly. The spontaneous firing of neurons is captured from each electrode on a microsecond timescale providing both temporally and spatially precise data. […] The CCTE_Shafer_MEA_dev assay uses primary cultures of rat cortical neurons. Recordings are made on days post-plating 5, 7, 9 and 12. As these cultures mature over time, neural networks develop functional activity and form cohesive networks in which electrical activity can be highly coordinated. CCTE_Shafer_MEA_dev_per_network_spike_spike_number_mean is 1 of 19 assay components of the CCTE_Shafer_MEA_dev assay. It measures the average number of spikes (action potential firings) in a network spike (temporally-clustered group of spikes across multiple electrodes) as the number of spikes that occur within a 0.05 s time window at the peak of a network spike divided by the total number of network spikes during a recording in a microelectrode array (MEA) using Axion Biosystems Maestro 768 channel amplifier with the AxIS adaptive spike detector. To collapse across multiple recordings made on days post-plating 5, 7, 9 and 12, the trapezoidal area-under-the-curve of the component is calculated.Data from the assay component CCTE_Shafer_MEA_dev_per_network_spike_spike_number_mean was analyzed into 1 assay endpoint. This assay endpoint, CCTE_Shafer_MEA_dev_per_network_spike_spike_number_mean, was analyzed in the negative analysis fitting direction relative to DMSO as the negative control and baseline of activity. Using a type of functional reporter, gain or loss-of-signal activity can be used to understand electrical activity.
as §1

[9] = CCTE_Shafer_MEA_dev_per_network_spike_spike_percent: CCTE's Neural Network Formation Assay for Percent of Spikes in a Network Spike, Shafer Lab (AID 2284054)
Outline: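 Metric: fraction of spikes falling in a 0.05 s window at network-spike peaks. Recordings were made on days 5, 7, 9 and 12 and collapsed by trapezoidal AUC. Cultures were rat cortical neurons on MEA plates, dosed continuously from plating, re-dosed at media changes.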

[10] = CCTE_Shafer_MEA_dev_LDH: CCTE's Lactate Dehydrogenase Assay for Cytotoxicity in the Neural Network Formation Assay, Shafer Lab (AID 2284068; active = hit-call score of the fitted dose curve at least 0.9, where 1 is the maximum;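 also: exposure for twelve days from plating with re-dosing on DIV 5 and 9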)
Outline: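 Cytotoxicity companion to network-formation recordings: rat cortical neurons received compound over 12 days of development, re-dosed at DIV 5 and 9 feeds. Viability was inferred from LDH enzyme activity relative to DMSO.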

CCCCCCCCCCCCO
outcome [1]: inactive
AC50 [2]: 82.6 µM (active)

OC12N=C(c3ccccc3)SC1Cc1cc(Cl)ccc12 (stereo not given)
AC50 [1]: 72.5 µM (active)
AC50 [2]: 86.5 µM (active)

NCc1cccc(C2CCN(C(=O)c3ccc(C#Cc4ccccc4F)o3)CC2)c1
AC50 [1]: 30.6 µM (active)
AC50 [2]: 23.3 µM (active)

NC(=O)c1nc(-c2cccc(-c3cc(F)ccc3OCC(F)(F)C(F)(F)F)c2)n[nH]1
AC50 [1]: 100 µM (active)
AC50 [2]: 182 µM (active)

CC(C)(c1cc(Br)c(O)c(Br)c1)c1cc(Br)c(O)c(Br)c1
outcome [3]: inactive
outcome [4]: inactive
outcome [5]: inactive
AC50 [1]: 48.6 µM (active)
outcome [6]: inactive
outcome [7]: inactive
outcome [8]: inactive
outcome [9]: inactive
AC50 [2]: 37.8 µM (active)
outcome [10]: inactive

CCN(CC)C(=O)c1cc(S(=O)(=O)Cc2ccccc2)c(N2CCC(c3ccccc3)CC2)cc1N(CC)CCN(C)C
AC50 [1]: 37 µM (active)
AC50 [2]: 53.4 µM (active)

CC(C)(C)c1csc(-c2cc3cc(OCc4ccccc4CC(=O)O)ccc3o2)n1
AC50 [1]: 120 µM (active)
AC50 [2]: 148 µM (active)

CN1C(=O)CC[C@H]1c1cccnc1
outcome [3]: inactive
outcome [4]: inactive
outcome [5]: inactive
outcome [6]: inactive
outcome [7]: inactive
outcome [8]: inactive
outcome [9]: inactive
outcome [10]: inactive

CC(C)(C)c1cc(/C=C2\SC(N)=NC2=O)cc(C(C)(C)C)c1O
AC50 [1]: 30.3 µM (active)
AC50 [2]: 19.9 µM (active)

Clc1ccccc1C(c1ccccc1)(c1ccccc1)n1ccnc1
outcome [3]: inactive
outcome [4]: inactive
outcome [5]: inactive
outcome [6]: inactive
outcome [7]: inactive
outcome [8]: inactive
outcome [9]: inactive

O=C1O[C@H]([C@@H](O)CO)C(O)=C1O
outcome [3]: inactive
outcome [4]: inactive
outcome [5]: inactive
outcome [6]: inactive
outcome [7]: inactive
outcome [8]: inactive

CN(C[C@@H](CC[N+]12CCC(C3CCCCC3)(CC1)CC2)c1ccc(Cl)c(Cl)c1)C(=O)c1cc(C(F)(F)F)cc(C(F)(F)F)c1
AC50 [1]: 37.8 µM (active)
AC50 [2]: 81.9 µM (active)

c1ccc2ccccc2c1
outcome [3]: inactive
outcome [4]: inactive
outcome [5]: inactive
outcome [6]: inactive
outcome [7]: inactive
outcome [8]: inactive
outcome [9]: inactive
outcome [10]: inactive

CN(C)C(=O)C1(N2CCCCC2)CCN(CC[C@@]2(c3ccc(Cl)c(Cl)c3)CN(C(=O)c3ccccc3)CCO2)CC1
AC50 [1]: 73.9 µM (active)
outcome [2]: inactive

CCCCCCCCCCCC[N+](C)(C)C
AC50 [1]: 96.4 µM (active)
AC50 [2]: 119 µM (active)

CN1C(=O)N(c2ccccc2Br)Cc2cnc(Nc3ccc4c(c3)OCC(CO)O4)nc21 (stereo not given)
outcome [1]: inactive

CCCCCCCCOC(=O)c1cc(O)c(O)c(O)c1
AC50 [1]: 143 µM (active)
AC50 [2]: 76.5 µM (active)

CCCCCCCCCCCO
AC50 [2]: 152 µM (active)

O=CCCCC=O
AC50 [1]: 91.3 µM (active)
AC50 [2]: 9.03 µM (active)

CN(C)c1ccc(C(=C2C=CC(=[N+](C)C)C=C2)c2ccc(N(C)C)cc2)cc1
AC50 [1]: 134 µM (active)
AC50 [2]: 22.6 µM (active)

CC/C(=C(/CC)c1ccc(O)cc1)c1ccc(O)cc1
outcome [3]: inactive
AC50 [4]: 0.077 µM (active)
AC50 [5]: 11.3 µM (active)
AC50 [6]: 15 µM (active)
outcome [7]: inactive
AC50 [8]: 5.65 µM (active)
AC50 [9]: 3.87 µM (active)
AC50 [10]: 19.5 µM (active)

CCOC(=O)O[C@H](C)OC(=O)c1ccc2c(c1)cc(C(=O)NC1CCN(C(C)C)CC1)n2Cc1cc(-c2ccc(Cl)s2)on1
AC50 [1]: 45.2 µM (active)
AC50 [2]: 1.16 µM (active)

Oc1ccccc1
outcome [3]: inactive
outcome [4]: inactive
outcome [5]: inactive
outcome [6]: inactive
outcome [7]: inactive
outcome [8]: inactive
outcome [9]: inactive
outcome [10]: inactive
